Source: the supplement of paper PMC8387472

What was measured:
Experiment in all cases: fraction of microhomology deletions among edited reads; higher = more MH deletions
Conditions in all cases: mESC; 2uM; 72 h treatment, harvest day 5
[1] = compound: CO[C@H]1/C=C/O[C@@]2(C)Oc3c(C)c(O)c4c(O)c(c(/C=N/N5CCN(C6CCCC6)CC5)c(O)c4c3C2=O)NC(=O)/C(C)=C\C=C\[C@H](C)[C@H](O)[C@@H](C)[C@@H](O)[C@@H](C)[C@H](OC(C)=O)[C@@H]1C [Rifapentine]
[2] = compound: COc1ccccc1-c1cc(Nc2cccc(CS(N)(=O)=O)c2)ncn1
[3] = compound: C[C@@H]1CN(CC(=O)Nc2ccc3c(c2)Cc2cccc(-c4cc(=O)cc(N5CCOCC5)o4)c2S3)C[C@H](C)O1
[4] = compound: Cc1cc(C)nc(SCC(=O)Nc2ncc(Cc3cccc4ccccc34)s2)n1
[5] = compound: Cc1cccc(CC(=O)N2CCc3c2ccc(-c2cn(C)c4ncnc(N)c24)c3F)n1
[6] = compound: NC(=O)c1ccc2nc(-c3ccc(Oc4ccc(Cl)cc4)cc3)[nH]c2c1 [Chk 2 inhibitor II (BML-277)]
[7] = compound: Nc1cc(F)ccc1NC(=O)c1ccc(CNC(=O)/C=C/c2cccnc2)cc1 [Tucidinostat (Chidamide)]
[8] = compound: Nc1nc2[nH]cc(CCc3ccc(C(=O)N[C@@H](CCC(=O)O)C(=O)O)cc3)c2c(=O)[nH]1 [Pemetrexed]
[9] = compound: Nc1ncnc2c1c(-c1cnc3[nH]ccc3c1)nn2C1CCCC1
[10] = compound: O=C(c1cccc(Cl)c1F)N1CCN(Cc2cccc(Nc3nccs3)n2)CC1

Target: 2.0 (DMSO control at this site: 1-bp insertion 0.364, MH deletion 0.356, edited 0.125) GGTGCCCCCGAGACCTACGCGAACCGAAATCGATGTCCGGTGCGCAAGCAGGGCTGGCGTC
- fraction of microhomology deletions among edited reads [1]: 0.417
- fraction of microhomology deletions among edited reads [2]: 0.327
- fraction of microhomology deletions among edited reads [3]: 0.123
- fraction of microhomology deletions among edited reads [4]: 0.378
- fraction of microhomology deletions among edited reads [5]: 0.3
- fraction of microhomology deletions among edited reads [6]: 0.397
- fraction of microhomology deletions among edited reads [7]: 0.303
- fraction of microhomology deletions among edited reads [8]: 0.408
- fraction of microhomology deletions among edited reads [9]: 0.262
- fraction of microhomology deletions among edited reads [10]: 0.256

Target: 20.0 (DMSO control at this site: 1-bp insertion 0.349, MH deletion 0.138, edited 0.084) TACAGGTGTAGACTGGTTACGTGGCTGCGGAATTGACTGGTTACGTGGCTGCGGAATTTTG
- fraction of microhomology deletions among edited reads [1]: 0.246
- fraction of microhomology deletions among edited reads [2]: 0.159
- fraction of microhomology deletions among edited reads [3]: 0.0478
- fraction of microhomology deletions among edited reads [4]: 0.203
- fraction of microhomology deletions among edited reads [5]: 0.191
- fraction of microhomology deletions among edited reads [6]: 0.203
- fraction of microhomology deletions among edited reads [7]: 0.215
- fraction of microhomology deletions among edited reads [8]: 0.263
- fraction of microhomology deletions among edited reads [9]: 0.133
- fraction of microhomology deletions among edited reads [10]: 0.125

Target: 40.0 (DMSO control at this site: 1-bp insertion 0.072, MH deletion 0.192, edited 0.189) GCGAATCAACTGTTCAACAACAGCAGCAGCCACCTGGAGGACTACAGTGGCCTGTCCGTGT
- fraction of microhomology deletions among edited reads [1]: 0.211
- fraction of microhomology deletions among edited reads [2]: 0.146
- fraction of microhomology deletions among edited reads [3]: 0.0486
- fraction of microhomology deletions among edited reads [4]: 0.173
- fraction of microhomology deletions among edited reads [5]: 0.156
- fraction of microhomology deletions among edited reads [6]: 0.181
- fraction of microhomology deletions among edited reads [7]: 0.145
- fraction of microhomology deletions among edited reads [8]: 0.169
- fraction of microhomology deletions among edited reads [9]: 0.139
- fraction of microhomology deletions among edited reads [10]: 0.137

Target: 42.0 (DMSO control at this site: 1-bp insertion 0.145, MH deletion 0.655, edited 0.132) GGGCTAAACCTATGAGCACAGTAGAACTAAGGGTGGGTGGTGTAGCTAAAGAACTTGACCA
- fraction of microhomology deletions among edited reads [1]: 0.683
- fraction of microhomology deletions among edited reads [2]: 0.653
- fraction of microhomology deletions among edited reads [3]: 0.384
- fraction of microhomology deletions among edited reads [4]: 0.667
- fraction of microhomology deletions among edited reads [5]: 0.682
- fraction of microhomology deletions among edited reads [6]: 0.634
- fraction of microhomology deletions among edited reads [7]: 0.607
- fraction of microhomology deletions among edited reads [8]: 0.634
- fraction of microhomology deletions among edited reads [9]: 0.571
- fraction of microhomology deletions among edited reads [10]: 0.62

Target: 34.0 (DMSO control at this site: 1-bp insertion 0.184, MH deletion 0.385, edited 0.103) ATTATAGGACCCTGAGGGAGCAGAGATGTGGGAATGGGGGCCGAGCCAATTGTGATGTAAG
- fraction of microhomology deletions among edited reads [1]: 0.567
- fraction of microhomology deletions among edited reads [2]: 0.502
- fraction of microhomology deletions among edited reads [3]: 0.342
- fraction of microhomology deletions among edited reads [4]: 0.517
- fraction of microhomology deletions among edited reads [5]: 0.483
- fraction of microhomology deletions among edited reads [6]: 0.486
- fraction of microhomology deletions among edited reads [7]: 0.409
- fraction of microhomology deletions among edited reads [8]: 0.413
- fraction of microhomology deletions among edited reads [9]: 0.39
- fraction of microhomology deletions among edited reads [10]: 0.39

Target: 43.0 (DMSO control at this site: 1-bp insertion 0.134, MH deletion 0.714, edited 0.104) AGTTTAACTTACTCCGGCCAAAAAAGAACTGCACCTCTGGAGCGGGTTAGTGGTGGTGGTA
- fraction of microhomology deletions among edited reads [1]: 0.683
- fraction of microhomology deletions among edited reads [2]: 0.663
- fraction of microhomology deletions among edited reads [3]: 0.698
- fraction of microhomology deletions among edited reads [4]: 0.639
- fraction of microhomology deletions among edited reads [5]: 0.717
- fraction of microhomology deletions among edited reads [6]: 0.677
- fraction of microhomology deletions among edited reads [7]: 0.68
- fraction of microhomology deletions among edited reads [8]: 0.625
- fraction of microhomology deletions among edited reads [9]: 0.662
- fraction of microhomology deletions among edited reads [10]: 0.686

Target: 27.0 CCAGAATTAGAACATATCATCTGGACCCTTTTCCATCTGGACCCTTTTCCAGCACACCCTG
- fraction of microhomology deletions among edited reads [1]: 0.214
- fraction of microhomology deletions among edited reads [2]: 0.156
- fraction of microhomology deletions among edited reads [4]: 0.104
- fraction of microhomology deletions among edited reads [7]: 0.174
- fraction of microhomology deletions among edited reads [9]: 0.105

Target: 4.0 (DMSO control at this site: 1-bp insertion 0.146, MH deletion 0.523, edited 0.125) ACGCCTTAGTGCACGAGTGACGGGATAATGTGGTCTCAGGTAATTGATAGGCTTCCAACTT
- fraction of microhomology deletions among edited reads [1]: 0.592
- fraction of microhomology deletions among edited reads [2]: 0.535
- fraction of microhomology deletions among edited reads [3]: 0.319
- fraction of microhomology deletions among edited reads [4]: 0.545
- fraction of microhomology deletions among edited reads [5]: 0.492
- fraction of microhomology deletions among edited reads [6]: 0.575
- fraction of microhomology deletions among edited reads [7]: 0.482
- fraction of microhomology deletions among edited reads [8]: 0.504
- fraction of microhomology deletions among edited reads [9]: 0.501
- fraction of microhomology deletions among edited reads [10]: 0.475

Target: 47.0 (DMSO control at this site: 1-bp insertion 0.095, MH deletion 0.585, edited 0.118) GAGTGGTCCCGAGCCAGGAACTGTGTGTGTTGCAGGGGGGCAGTAACTCCCCAACTCCCTC
- fraction of microhomology deletions among edited reads [1]: 0.57
- fraction of microhomology deletions among edited reads [2]: 0.469
- fraction of microhomology deletions among edited reads [3]: 0.319
- fraction of microhomology deletions among edited reads [4]: 0.528
- fraction of microhomology deletions among edited reads [5]: 0.477
- fraction of microhomology deletions among edited reads [6]: 0.494
- fraction of microhomology deletions among edited reads [7]: 0.442
- fraction of microhomology deletions among edited reads [8]: 0.503
- fraction of microhomology deletions among edited reads [9]: 0.389
- fraction of microhomology deletions among edited reads [10]: 0.453
